Only some compounds are listed: those with a hit (about 3.2% of all), similar ones and a draw of the others.
FAS TE block: FAS thioesterase (human) inhibition; P49327; hit rate 0.67% among 360,000; AID 602261; recombinant FAS-TE, OMFH fluorogenic substrate, fluorescence endpoint; inhibition, % at 15 µM;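 active = compounds whose normalised, plate-corrected inhibition of enzyme fluorescence in the single-dose primary screen is 50% or more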;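 also: 0% = DMSO with enzyme and 100% = substrate without enzyme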
aDG glyco up: increases alpha dystroglycan glycosylation; Pro5-aDG cells, alpha-DG glycosylation AlphaScreen (IIH6); 0% Pro5, 100% B10-LARGE cell signal; hit rate 0.22% among 360,000; AID 624168; activation, % at 10 µM;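 active = activation of at least 8% versus controls, or a plate z-score of at least 8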;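 also: Pro5 are CHO cells carrying HIG-tagged alpha-DG that lacks glycosylation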
PfGluPho inh: PfG6PD (Plasmodium falciparum) enzyme inhibition; PfGluPho enzyme, NADPH resazurin-diaphorase fluorescence; inhibition, % at 20 µM; hit rate 0.78% among 350,000;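 active = inhibition reaching at least a set limit at 20 µM in the primary screen, cut at about 59% in these data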;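 also: 0% = DMSO wells with substrate and 100% = DMSO wells lacking glucose-6-phosphate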
CRFR2-BP ag: agonists of human CRF-binding protein/CRF-R2 receptor complex; HEK293 CRF-R2/CRF-BP, calcium dye fluorescence (FLIPR); percent of saturating CRF peptide response; activation, % at 13.2 µM; hit rate 0.46% among 350,000; AID 588473;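 active = activation of at least 50%, plus an integration ratio under a set limit after plate pattern correction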;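 also: plate controls were neutral control wells without compound for no effect and CRF at EC100 for full effect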
CRFR2-BP antag: antagonists of CRF-binding protein/CRF-R2 receptor complex | HEK293 CRF-R2/CRF-BP, CRF-induced calcium fluorescence | inhibition, % at 11.8 µM | hit rate 0.59% among 350,000;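 active = inhibition of the ligand-induced calcium signal above about 50% at the single tested concentration, limit read from the data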
Cardio protect: myocardial damage modulation in H9c2 cells. H9c2 cardiomyocytes, H2O2 injury protection, ATPLite, 2 h. protection from H2O2 cell death, % at 20 µM. hit rate 0.63% among 360,000;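 active = compounds giving at least 50% protection of heart cells from peroxide-induced death in the single-dose screen, raw or plate-pattern-corrected value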;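 also: 0% = DMSO wells with peroxide and 100% = DMSO wells without peroxide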
Active calls of the source: *; . = no result shown.

SMILES | FAS TE block | aDG glyco up | PfGluPho inh | CRFR2-BP ag | CRFR2-BP antag | Cardio protect
COC(=O)c1ccccc1NC(=O)c1cccc(NC(=O)C(C)C)c1 | 5 | 0 | 0 | 0 | 11 | -1
COC(=O)CSC1=C(C#N)C(c2ccc(C)o2)CC(=O)N1 (stereo unspecified) | -5 | 0 | 7 | -2 | -17 | -10
COc1cc(NC(=O)c2ccc(F)cc2)ccc1NC(=O)c1cc2ccccc2o1 | -5 | 0 | 6 | 1 | 9 | -3
O=C(Nc1ccc(SC(F)F)cc1)c1ccc2c(=O)n3c(nc2c1)CCC3 | 5 | 0 | -8 | 74* | 6 | -10
COc1ccc(C)cc1NC(=O)c1cccc(-c2ccc(OC(C)=O)cc2)c1 | 22 | 0 | 2 | 1 | 17 | 5
COc1ccc(/C=C2\CCC/C(=C\c3ccc(OC)c(OC)c3OC)C2=O)c(OC)c1OC | 14 | 0 | 12 | -2 | 69* | -4
Cc1ccccc1CNS(=O)(=O)c1ccccc1[N+](=O)[O-] | 6 | 1 | 15 | 1 | 7 | -1
Cc1ccccc1/C=C1\SC(=S)N(/N=C/c2cc([N+](=O)[O-])ccc2O)C1=O | 9 | 0 | -28 | 40 | 28 | -7
COc1ccc(-c2cc(C(=O)N3CCN(c4ccccc4)CC3)c3ccccc3n2)cc1OC | 19 | -1 | 11 | 0 | -16 | 54*
COc1ccc(NC(=O)c2cc(C(=O)Nc3ccc(OC)cc3OC)cc([N+](=O)[O-])c2)c(OC)c1 | 1 | 0 | -10 | 7 | 50* | 4
COc1ccc(C2CC(c3ccccc3F)=NN2c2ccc(S(N)(=O)=O)cc2)cc1 (stereo unspecified) | 14 | 2 | 20 | -1 | 0 | 12
O=C(OCc1ccccc1)N1CCC2CC1c1cc(N3CCNCC3)ccc12 (stereo unspecified) | -13 | 1 | 4 | -1 | -8 | -12
Cc1cccc(C)c1NC(=O)C(c1ccncc1)n1c(=O)c(-c2ccccc2)nc2ccccc21 (stereo unspecified) | . | 0 | . | . | . | .
O=C(C[C@H]1C[C@@H]2c3cc(NS(=O)(=O)c4ccccc4)ccc3O[C@@H]2[C@H](CO)O1)N1CCOCC1 | -5 | 0 | -1 | 0 | 52* | 20
O=c1oc2ccc3ccccc3c2cc1-c1nnc(-c2ccccc2)o1 | 8 | 0 | 4 | 2 | 61* | 80*
Cc1ccc(NC(=O)Nc2cccc([N+](=O)[O-])c2)cc1F | 43 | 0 | 37 | 26 | 28 | -27
Cc1ccc(C(=O)Oc2ccc(Cl)c3cccnc23)cc1[N+](=O)[O-] | 27 | 0 | 10 | -2 | 22 | 53*
CCN(CC)c1ccc2cc(C(=O)c3cccs3)c(=O)oc2c1 | -50 | 0 | . | . | . | -2
COc1ccc(C(C(=O)NCc2ccccc2)N(Cc2ccco2)C(=O)c2snc(C(N)=O)c2N)cc1OC (stereo unspecified) | -3 | 0 | -7 | -2 | -6 | 49
CCc1cccc(CC)c1N1C(=O)COCC1=O | -8 | 0 | -6 | 0 | -9 | 0
O=C(COc1cccc2c1CCNC2=O)Nc1cccc(F)c1 | -8 | 0 | 1 | 4 | -9 | 74*
S=C1SCN(Cc2cccnc2)CN1Cc1cccnc1 | -3 | 0 | 13 | 101* | -107 | -3
Cc1ccc([C@H]2C(C(=O)O)=CC[C@@H](c3ccc(Cl)cc3)N2S(=O)(=O)c2ccc(C)cc2)cc1 | 11 | 0 | -22 | 6 | 66* | -7
C[C@@]12C(=O)OC(=O)[C@]1(C)C1CCC2O1 | -5 | 0 | -6 | 1 | 11 | 67*
Cc1ccc(C(C)C)c(OCC(=O)NN2C(=O)c3ccccc3C2=O)c1 | 13 | 0 | -4 | 0 | 2 | -3
SMILES | FAS TE block | aDG glyco up | PfGluPho inh | CRFR2-BP ag | CRFR2-BP antag | Cardio protect
Cn1c(SCC(=O)N2CCCc3ccccc32)nc2cccnc21 | 1 | 0 | 0 | -4 | 56* | 0
Cc1ccc(/C=N/NC(=O)c2c(-c3ccccc3)noc2C)c(O)c1 | 25 | 1 | . | . | . | 54*
CC(C)N1CCc2c(sc(NC(=O)CCc3ccccc3)c2C(N)=O)C1 | -3 | 1 | 17 | 62* | -70 | 4
Cn1c(=O)c2[nH]c(CCCC(=O)O)nc2n(Cc2ccccc2)c1=S | -4 | 0 | -9 | -1 | -2 | 3
O=C1Nc2ccccc2Cc2ccccc21 | -4 | 0 | 3 | -2 | -6 | 7
COc1ccccc1N(Cc1ccccc1)S(=O)(=O)c1cccc(C(=O)N2CCCCC2)c1 | 28 | 0 | -11 | -1 | 13 | 8
C=CCOc1ccc(C=Nc2ccc(OC)cc2)c(O)c1 | -1 | 0 | 14 | -1 | -108 | 63*
Cc1cc2c(N=O)c(NO)ccc2[nH]1 | -25 | 1 | 70* | 2 | -2 | 57*
Cc1ccc([C@H]2C(C(=O)O)=CC[C@@H](c3ccc(C)cc3)N2S(=O)(=O)c2ccc(C)cc2)cc1 | -2 | 0 | -16 | -1 | 94* | 22
N#C/C(=C\c1ccccc1C(=O)O)c1nc2ccccc2[nH]1 | -5 | 0 | -14 | 31 | -35 | 4
COc1ccc(C(=O)Nc2cc(C)nn2-c2nc3ccccc3[nH]2)c(OC)c1 | 16 | -1 | 5 | 1 | -13 | 63*
CCOC(=O)c1ccc(N(CCC2CO2)S(=O)(=O)c2ccc(C)cc2)cc1 (stereo unspecified) | 8 | 0 | -29 | 5 | 24 | -8
Cc1ccc(-n2cccc2/C=C2/C(=N)N3C(=NC2=O)SN=C3S(C)(=O)=O)cc1Cl | 20 | 0 | -46 | 1 | 50* | -5
CCOC(=O)N1CCc2c(sc(NC(=O)CN3CCOCC3)c2C(=O)Nc2ccccc2)C1 | 4 | -1 | 1 | 0 | -13 | 50*
CCN(CC)c1ccc2cc(-c3nc(-c4ccc(OC)cc4)cs3)c(=O)oc2c1 | . | . | -6 | 338* | -404 | .
COC(=O)C1=C(C)NC2=C(C(=O)CCC2)C1c1ccc(-c2ccsc2C(=O)OC)o1 (stereo unspecified) | 9 | 0 | 15 | 0 | -11 | 9
COC(=O)c1ccc(CSc2ccc3nnc(-c4cccc(F)c4)n3n2)o1 | 9 | 0 | 42 | -6 | 32 | 105*
CCOc1ccccc1N(CC(=O)N1CCOCC1)S(=O)(=O)c1ccccc1 | -2 | 0 | 3 | 291* | -127 | 13

Screening data deposited in PubChem BioAssay by Sanford-Burnham Center for Chemical Genomics.
